# Measured values taken from PubChem BioAssay (NCATS).
# Where “and” joins values, the source holds several entries; their conditions need not be identical. Equal values may be shown once. Records with an inconclusive call do not appear. Calls of active or inactive are those of the source. Calls follow the shape of the dose curve; as a rule, active = well fitted curve in the direction sought with a large enough effect; inconclusive = small, poorly fitted or top-dose-only effect, or another doubt; inactive = no such curve, though single readings can be large; an effect the other way counts as inactive or inconclusive.
# Test: Cellular Toxicity (caspase-3) Hek293 (AID 664);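 also: cells exposed to compound for 16 h at 37 °C before readout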
# Conditions: HEK293 caspase-3 activation, DMSO = 0%, 100 µM tamoxifen = 100%; series mostly up to 92.2 µM; caspase-3 activation: at the top concentration
# In short: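 Apoptosis readout: Caspase-Glo 3/7 signal in human HEK293 cells following 16-hour compound incubation. Responses scaled between DMSO baseline and 100 uM tamoxifen.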
SMILES,outcome,caspase-3 activation
O=C(O)COc1ccc(Cl)cc1Cl,inactive,–
CCOCN(C(=O)CCl)c1c(C)cccc1CC,–,4.25% (inactive)
CNC(=O)O/N=C/C(C)(C)SC,–,0.42% (inactive)
CCNc1nc(Cl)nc(NC(C)C)n1,–,0.178% (inactive)
C=CCc1ccc(OC)cc1,–,-1.6% (inactive)
ClC1=C(Cl)C2(Cl)C3C4CC(C5OC45)C3C1(Cl)C2(Cl)Cl (stereo unspecified),–,14% (inactive)
ClC(Cl)=C(c1ccc(Cl)cc1)c1ccc(Cl)cc1,inactive,–
CCc1cccc(CC)c1N(COC)C(=O)CCl,–,2.46% (inactive)
C/C=C/c1ccc2c(c1)OCO2,–,-1.03% (inactive)
C=CCc1ccc2c(c1)OCO2,–,2.05% (inactive)
COP(=S)(OC)Oc1ccc([N+](=O)[O-])cc1,–,-0.627% (inactive)

# Test: Cellular Toxicity (caspase-3) N2a (AID 665);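 also: compound exposure lasted 16 h at 37 °C before readout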
# Conditions: N2a cells, luminescence, normalized: DMSO 0%, 10 µM staurosporine 100%; at 92.2 µM (top of the series)
# In short: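 Concentration-response qHTS: compound-induced caspase-3/7 luminescence in N2a cells (16 h, 37 °C), relative to DMSO and 10 uM staurosporine controls; AC50 obtained using the standard Hill equation.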
row,SMILES,caspase-3 activation
1,ClC1=C(Cl)C2(Cl)C3C4C=CC(C4)C3C1(Cl)C2(Cl)Cl (stereo unspecified),2.47% (inactive)
2,CCOCN(C(=O)CCl)c1c(C)cccc1CC,-0.109% (inactive)
3,CNC(=O)O/N=C/C(C)(C)SC,-2.85% (inactive)
4,C=CCc1ccc(OC)cc1,0.258% (inactive)
5,ClC1=C(Cl)C2(Cl)C3C(Cl)C=CC3C1(Cl)C2(Cl)Cl (stereo unspecified),-3.13% (inactive)
6,ClC1=C(Cl)C2(Cl)C3C4CC(C5OC45)C3C1(Cl)C2(Cl)Cl (stereo unspecified),-1.24% (inactive)

# Test: Cellular Toxicity (caspase-3) NIH 3T3 (AID 666);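 also: caspase signal read after 16 h compound exposure; 0% = DMSO basal and 100% = 100 µM tamoxifen stimulation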
# Conditions: NIH 3T3 caspase-3 activation, apoptosis/toxicity, 0% DMSO, 100% is 100 µM tamoxifen; series mostly up to 92.2 µM; caspase-3 activation: at the top concentration
# In short: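 Activity: caspase-3/7 induction, NIH 3T3 cells, 16 hr treatment at 37°C, luminescent Caspase-Glo detection; AC50 via Hill equation.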
SMILES,outcome,caspase-3 activation
O=C(O)COc1ccc(Cl)cc1Cl,inactive,–
ClC1=C(Cl)C2(Cl)C3C4C=CC(C4)C3C1(Cl)C2(Cl)Cl (stereo unspecified),–,4.86% (inactive)
O=S1OCC2C(CO1)C1(Cl)C(Cl)=C(Cl)C2(Cl)C1(Cl)Cl (stereo unspecified),–,1.27% (inactive)
c1ccc(N=Nc2ccccc2)cc1,–,-5.66% (inactive)
CCOCN(C(=O)CCl)c1c(C)cccc1CC,–,-9.78% (inactive)
CNC(=O)O/N=C/C(C)(C)SC,–,-2.78% (inactive)
CCNc1nc(Cl)nc(NC(C)C)n1,–,-1.84% (inactive)
C=CCc1ccc(OC)cc1,–,-2.65% (inactive)
ClC1=C(Cl)C2(Cl)C3C(Cl)C=CC3C1(Cl)C2(Cl)Cl (stereo unspecified),–,-3.15% (inactive)
ClC1=C(Cl)C2(Cl)C3C4CC(C5OC45)C3C1(Cl)C2(Cl)Cl (stereo unspecified),–,-2.39% (inactive)
ClC(Cl)=C(c1ccc(Cl)cc1)c1ccc(Cl)cc1,inactive,–
CCc1cccc(CC)c1N(COC)C(=O)CCl,–,-6.23% (inactive)
C/C=C/c1ccc2c(c1)OCO2,–,3.82% (inactive)
C=CCc1ccc2c(c1)OCO2,–,1.27% (inactive)
COP(=S)(OC)Oc1ccc([N+](=O)[O-])cc1,–,0.137% (inactive)

# Test: Cellular Toxicity (caspase-3) Renal Proximal Tubule (AID 667);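 also: cells exposed to compound for 16 hours at 37 °C before detection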
# Conditions: renal proximal tubule cells; at 91.7 µM (top of the series), primary cells freshly taken from rat, solvent-only wells 0%, staurosporine 100% unless noted
# In short: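 In qHTS format, rat primary proximal tubule cells seeded at 1000 per well are exposed to compounds for 16 hours at 37 °C. An increase in Caspase-Glo 3/7 luminescence indicates caspase activation.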
row,SMILES,caspase-3 activation
1,ClC1=C(Cl)C2(Cl)C3C4C=CC(C4)C3C1(Cl)C2(Cl)Cl (stereo unspecified),-0.505% [at 91.7 µM] (inactive)
2,O=S1OCC2C(CO1)C1(Cl)C(Cl)=C(Cl)C2(Cl)C1(Cl)Cl (stereo unspecified),8.37% [at 91.7 µM] (inactive)
3,c1ccc(N=Nc2ccccc2)cc1,1.95% (inactive)
4,CCOCN(C(=O)CCl)c1c(C)cccc1CC,0.858% (inactive)
5,CNC(=O)O/N=C/C(C)(C)SC,-0.514% [at 91.7 µM] (inactive)
6,CCNc1nc(Cl)nc(NC(C)C)n1,-3.87% [at 91.7 µM] (inactive)
7,C=CCc1ccc(OC)cc1,1.25% [at 91.7 µM] (inactive)
8,ClC1=C(Cl)C2(Cl)C3C(Cl)C=CC3C1(Cl)C2(Cl)Cl (stereo unspecified),2.29% (inactive)
9,ClC1=C(Cl)C2(Cl)C3C4CC(C5OC45)C3C1(Cl)C2(Cl)Cl (stereo unspecified),-4.43% [at 91.7 µM] (inactive)
10,ClC(Cl)=C(c1ccc(Cl)cc1)c1ccc(Cl)cc1,-10.4% [at 91.7 µM] (inactive) and -6.37% [at 91.7 µM] (inactive)
11,CCc1cccc(CC)c1N(COC)C(=O)CCl,1.3% (inactive)
12,C/C=C/c1ccc2c(c1)OCO2,-4.01% [at 91.7 µM] (inactive)
13,C=CCc1ccc2c(c1)OCO2,-2.37% [at 91.7 µM] (inactive)
14,COP(=S)(OC)Oc1ccc([N+](=O)[O-])cc1,-6.77% [at 91.7 µM] (inactive)
